PubChem BioAssay AID1159580 (chemical genetic matrix, 2015)
Out of some 5,500 compounds screened, about 2,000 (36%) were called active. About 18% were inconclusive and are not listed. No stated cut-off is given here; in the data, active means normalized growth mostly below about 0.91 (no sharp cut-off); inconclusive means no clear call, values can overlap the other calls; inactive means mostly above about 0.92. Some of the results follow.

Experiment: chemical genetic growth profiling, strain panel (AID 1159580);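 further: tested at 20 µM; growth read once vehicle control cultures reached saturation at 30 °C; 1 = growth at the plate median or of vehicle wells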
Details: S. cerevisiae deletion strains, growth OD

Measured: normalized growth

CCCCOc1cc(CC2CNC(=O)N2)ccc1OC (stereo unspecified)
inactive: locus YAL021C, strain ccr4, stronger effect = lower value 0.939 | locus YAL026C, strain drs2, stronger effect = lower value 1 | locus YAL030W, strain snc1, stronger effect = lower value 1.01 | locus YAL040C, strain CLN3, stronger effect = lower value 1.08 | locus YBL061C, strain skt5, stronger effect = lower value 0.998 | locus YBR009C, strain hhf1, stronger effect = lower value 1.06 | locus YBR023C, strain chs3, stronger effect = lower value 0.992 | locus YBR171W, strain sec66, stronger effect = lower value 0.984 | locus YBR231C, strain swc5, stronger effect = lower value 1.01 | locus YBR279W, strain paf1, stronger effect = lower value 0.999 | locus YCL011C, strain gbp2, stronger effect = lower value 0.984 | locus YCL016C, strain dcc1, stronger effect = lower value 1 | locus YCL061C, strain MRC1 (second series), stronger effect = lower value 1 | locus YCL061C, strain MRC1, stronger effect = lower value 0.985 | locus YCL069W, strain vba3, stronger effect = lower value 0.994 | locus YCR088W, strain abp1, stronger effect = lower value 0.987 | locus YDL005C, strain med2, stronger effect = lower value 0.986 | locus YDL040C, strain nat1, stronger effect = lower value 0.999 | locus YDR001C, strain nth1, stronger effect = lower value 0.988 | locus YDR069C, strain doa4, stronger effect = lower value 1.01 | locus YDR137W, strain rgp1, stronger effect = lower value 0.971 | locus YDR150W, strain NUM1, stronger effect = lower value 1.01 | locus YDR159W, strain sac3, stronger effect = lower value 1.07 | locus YDR195W, strain ref2 0.992 | locus YDR297W, strain sur2, stronger effect = lower value 0.993 | locus YDR334W, strain swr1, stronger effect = lower value 0.968 | locus YDR335W, strain msn5, stronger effect = lower value 0.98 | locus YDR392W, strain spt3, stronger effect = lower value 0.975 | locus YEL003W, strain gim4, stronger effect = lower value 0.998 | locus YEL037C, strain rad23, stronger effect = lower value 0.994 | locus YEL061C, strain CIN8 (second series), stronger effect = lower value 0.981 | locus YER002W, strain NOP16, stronger effect = lower value 1.01 | locus YER015W, strain faa2, stronger effect = lower value 0.994 | locus YER016W, strain bim1, stronger effect = lower value 1.01 | locus YER111C, strain swi4, stronger effect = lower value 1.01 | locus YER155C, strain BEM2 (second series), stronger effect = lower value 1.04 | locus YFR010W, strain ubp6, stronger effect = lower value 0.994 | locus YGL167C, strain pmr1, stronger effect = lower value 1 | locus YGL173C, strain kem1, stronger effect = lower value 0.991 | locus YGL227W, strain vid30, stronger effect = lower value 1 | locus YGL240W, strain doc1, stronger effect = lower value 1.04 | locus YGL253W, strain hxk2, stronger effect = lower value 0.999 | locus YHR013C, strain ard1, stronger effect = lower value 0.979 | locus YHR027C, strain rpn1, stronger effect = lower value 0.992 | locus YHR030C, strain SLT2, stronger effect = lower value 0.97 | locus YHR079C, strain IRE1, stronger effect = lower value 0.973 | locus YHR142W, strain chs7, stronger effect = lower value 0.914 | locus YJL092W, strain hpr5, stronger effect = lower value 0.967 | locus YJL095W, strain BCK1 (second series), stronger effect = lower value 0.989 | locus YJL095W, strain BCK1, stronger effect = lower value 0.978 | locus YJL115W, strain asf1, stronger effect = lower value 0.99 | locus YJL129C, strain trk1, stronger effect = lower value 0.965 | locus YJL154C, strain vps35, stronger effect = lower value 0.993 | locus YJL164C, strain tpk1, stronger effect = lower value 0.972 | locus YJL166W, strain qcr8, stronger effect = lower value 0.996 | locus YJL187C, strain SWE1, stronger effect = lower value 0.998 | locus YJR066W, strain TOR1, stronger effect = lower value 0.935 | locus YJR075W, strain HOC1, stronger effect = lower value 1.01 | locus YKL160W, strain elf1, stronger effect = lower value 0.954 | locus YKR026C, strain gcn3, stronger effect = lower value 0.981 | locus YKR091W, strain srl3, stronger effect = lower value 0.989 | locus YLL001W, strain dnm1, stronger effect = lower value 0.988 | locus YLL026W, stronger effect = lower value 0.998 | locus YLL041C, strain sdh2, stronger effect = lower value 0.984 | locus YLR027C, strain aat2, stronger effect = lower value 0.982 | locus YLR113W, strain HOG1, stronger effect = lower value 0.978 | locus YLR221C, strain rsa3, stronger effect = lower value 0.971 | locus YLR258W, strain gsy2, stronger effect = lower value 1.02 | locus YLR262C, strain YPT6 (second series), stronger effect = lower value 1 | locus YLR320W, strain mms22, stronger effect = lower value 1.02 | locus YLR342W, strain FKS1, stronger effect = lower value 1 | locus YLR357W, strain rsc2, stronger effect = lower value 1.02 | locus YLR370C, strain arc18, stronger effect = lower value 0.978 | locus YLR384C, strain iki3, stronger effect = lower value 0.993 | locus YML120C, strain ndi1, stronger effect = lower value 0.968 | locus YMR058W, strain fet3, stronger effect = lower value 0.978 | locus YMR125W, strain sto1, stronger effect = lower value 1.02 | locus YMR129W, stronger effect = lower value 0.992 | locus YMR205C, strain PFK2, stronger effect = lower value 1.06 | locus YMR231W, strain pep5, stronger effect = lower value 1 | locus YNL071W, strain lat1, stronger effect = lower value 0.987 | locus YNL128W, strain TEP1, stronger effect = lower value 1.01 | locus YNL175C, strain NOP13, stronger effect = lower value 1.02 | locus YNL183C, strain NPR1, stronger effect = lower value 0.956 | locus YNL197C, strain WHI3, stronger effect = lower value 1.03 | locus YNL209W, strain ssb2, stronger effect = lower value 1 | locus YNL224C, strain SQS1, stronger effect = lower value 1.01 | locus YNL248C, strain rpa49, stronger effect = lower value 0.93 | locus YNL322C, strain KRE1 (second series), stronger effect = lower value 0.987 | locus YNL322C, strain KRE1, stronger effect = lower value 1.02 | locus YNR049C, strain mso1, stronger effect = lower value 0.992 | locus YOR001W, strain rrp6, stronger effect = lower value 0.951 | locus YOR070C, strain gyp1, stronger effect = lower value 1.01 | locus YOR080W, strain dia2, stronger effect = lower value 0.99 | locus YOR083W, strain WHI5 (second series), stronger effect = lower value 1 | locus YOR083W, strain WHI5, stronger effect = lower value 0.944 | locus YOR106W, strain vam3, stronger effect = lower value 0.958 | locus YOR231W, strain MKK1, stronger effect = lower value 0.976 | locus YOR265W, strain rbl2, stronger effect = lower value 0.998 | locus YOR270C, strain vph1, stronger effect = lower value 0.94 | locus YOR290C, strain snf2, stronger effect = lower value 0.987 | locus YPL051W, strain arl3, stronger effect = lower value 0.963 | locus YPL078C, strain atp4, stronger effect = lower value 0.921 | locus YPL106C, strain sse1, stronger effect = lower value 1.04 | locus YPL240C, strain hsp82, stronger effect = lower value 0.99 | locus YPL256C, strain CLN2, stronger effect = lower value 0.948
